Data published in ChEMBL document CHEMBL4513216, “Probing the Open Global Health Chemical Diversity Library for Multistage-Active Starting Points for Next-Generation Antimalarials” (ACS Infect Dis, 2020).
Out of some 69,000 compounds screened, about 8,600 (12%) showed an effect of 50% or more. For the sample, strong results were picked, then their nearest neighbours and some compounds at random.

The compounds below were run on Plasmodium berghei (assay: Screen against P. berghei liver stage (PbLuc), transformed with Luciferase, at 10uM). Conditions: tested at 10 uM.
Type: functional, HepG2
With `Cc1ccc(S(=O)(=O)N2CC[C@H]3CO[C@H](CN(C)C)[C@H]3C2)cc1` the INHIBITION was 32.2%.
In the case of `COCC(=O)NCc1cc(=O)n2c(n1)CN(Cc1ccco1)CCC2`, the INHIBITION is reported as 47.5%.
`CC(=O)N1CCN(C(=O)c2cccc(OCc3cscn3)c2)CC1` gave an INHIBITION of 1.82%.
`O=C(c1ccnnc1)N1C[C@H](OCC2CC2)[C@H]2COC[C@H]21` gave an INHIBITION of -2.25%.
With `Cc1cc(OCC(=O)N2CCCC2c2noc(C)n2)no1` (configuration not stated) the INHIBITION was 2.97%.
`Cc1ccc(N2CCC3(CCCN(C(=O)c4cccnc4)C3)C2)nn1` (configuration not stated) gave an INHIBITION of 53.5%.
`COc1ccc(-c2cc3nn(CC(N)=O)c(=O)n3c(C)n2)cc1` was tested, and the INHIBITION was 14.3%.
For `COc1cccc(NC(=O)c2cc3c([nH]c2=O)CCCC3=O)c1`, the INHIBITION was -37.6%.
With `COc1ccc(CNCC(C)Oc2ccccn2)cc1Cl` (configuration not stated) the INHIBITION was 17%.
`CCNCCC(Cc1ccccc1)c1ccco1` (configuration not stated) gave an INHIBITION of 31.2%.
In the case of `O=C(NCc1cnn2ccccc12)NC1CCCC1`, the INHIBITION is reported as -16.4%.
For `Cc1cccc(CN2C[C@@H]3OCCN(c4cnccn4)[C@@H]3C2)n1`, the INHIBITION was -18.5%.
For `CCOCC1CN(Cc2ccoc2)Cc2nn(C)cc21` (configuration not stated), the INHIBITION was 16.8%.
In the case of `Cc1nc(C)n(CC2CN(Cc3nc4ccccc4s3)CCO2)n1` (configuration not stated), the INHIBITION is reported as 92.3%.
`COCC(=O)N[C@@H]1CN(Cc2ccc3c(c2)OCCO3)C[C@H]1O` gave an INHIBITION of 52%.
In the case of `COc1cc2c(cc1CNC(=O)C(C)n1ccnc1C(C)C)CCC2` (configuration not stated), the INHIBITION is reported as 26.5%.
With `Cn1ccc(C(=O)N2CCOC(c3ccc(C(N)=O)cn3)C2)n1` (configuration not stated) the INHIBITION was 22%.
With `Cc1ccc(NC2CCN(C(=O)C(C)n3cncn3)CC2)nn1` (configuration not stated) the INHIBITION was -19.4%.
`O=C(c1cccs1)N1CCc2ncnc(C3CCOC3)c2CC1` (configuration not stated) was tested, and the INHIBITION was 53.2%.
For `CC(C)c1cc(C(=O)N2CCCC2c2nc(-c3ccccc3)no2)[nH]n1` (configuration not stated), the INHIBITION was 55.5%.
With `CN(C)c1cc2c(nn1)CCN(C(=O)C1COc3ccccc3C1)C2` (configuration not stated) the INHIBITION was 20.2%.
Work on `O=C(c1cnc(OCC(F)(F)F)c(Cl)c1)N1CCc2ccc(O)cc2C1` yielded an INHIBITION of 70.9%.
Compound `COCC1CN(S(C)(=O)=O)Cc2ncn(CC3CC3)c21` (configuration not stated) has an INHIBITION of -3.1%.
With `Cc1nnc(C(C)N2CCCN(Cc3ccc(C#N)cc3)CC2)o1` (configuration not stated) the INHIBITION was 24%.
Compound `CN(C)[C@@H]1CCN(S(=O)(=O)c2cn(C)cn2)[C@H]1Cc1cccnc1` has an INHIBITION of 33%.
`COc1ccc(C(C)N2CCC(CO)CC2)cc1Cl` (configuration not stated) showed an INHIBITION of 40.6%.
`COCCN(Cc1cccnc1)S(=O)(=O)c1ccc(F)cc1C` showed an INHIBITION of 26%.
`COCc1nnc2n1CCN(Cc1ccoc1)C2` gave an INHIBITION of 33%.
`Cc1nc(CN2CCCC(CCc3ccc(F)c(F)c3)C2)c[nH]1` (configuration not stated) showed an INHIBITION of 55.7%.
`O=C(C1CCCN(Cc2ccccc2)C1)N1CCc2sccc2C1` (configuration not stated) gave an INHIBITION of 48.8%.
For `CCc1nc(CN2CCN(C(=O)c3cc(C)no3)CC2)cs1`, the INHIBITION was -35.7%.
`COCC(=O)NC(C)Cc1cccc(Br)c1` (configuration not stated) gave an INHIBITION of 14.7%.
`COC(=O)[C@@H](NC(=O)c1snnc1-c1ccc(OC)cc1)C(C)C` showed an INHIBITION of 24.7%.
Compound `COCCC(=O)N1CC2(CCN(Cc3ccccc3Cl)CC2)C1` has an INHIBITION of 69.5%.
`O=C(O)c1cccc(CN2CCC(c3ccnc4ccnn34)CC2)c1` showed an INHIBITION of 28%.
`Cc1nnc(NC(=O)NCc2ccoc2)s1` showed an INHIBITION of -19.9%.
Work on `O=C1CC(c2cccs2)c2cnn(C3CCCC3)c2N1` (configuration not stated) yielded an INHIBITION of 14.4%.
In the case of `CCNC(=O)[C@@H]1C[C@H](N)CN1c1cc(CC)nc(N(C)C)n1`, the INHIBITION is reported as -69.6%.
With `CCOCC(=O)NS(=O)(=O)c1ccc(F)cc1C(F)(F)F` the INHIBITION was 0.0944%.
`O=C(c1cnoc1)N1CCC[C@]2(C[C@H](Oc3ncccc3F)CO2)C1` showed an INHIBITION of -28.2%.
Work on `CCCOc1cc(CNC(=O)Nc2ccc(C)cc2)ccn1` yielded an INHIBITION of -14.5%.
In the case of `CCc1nnc(NC(=O)CCN2CC=C(c3cnn(C)c3)CC2)s1`, the INHIBITION is reported as 60.2%.
With `c1cnc(Nc2cncc(C3CCCN(c4ncccn4)C3)n2)nc1` (configuration not stated) the INHIBITION was -0.371%.
`CC(C)n1cnnc1CNC(=O)c1cnn(-c2ccccc2)c1` gave an INHIBITION of -20.3%.
With `Cc1ncnc2c1CCN(C(=O)c1ccnnc1)CC2` the INHIBITION was 60.1%.
With `CC(NC(=O)CCC(=O)c1cccs1)c1nnc2n1CCC2` (configuration not stated) the INHIBITION was -31.5%.
Work on `COCc1nccc(C2CCCN(Cc3cccc(F)c3)C2)n1` (configuration not stated) yielded an INHIBITION of 20.9%.
For `Cc1nc(C2CCCN2CC(=O)NCCOc2cccc(F)c2)no1` (configuration not stated), the INHIBITION was 2.8815%.
In the case of `Cn1cc(CN2C[C@@H]3CN(Cc4ccoc4)CCO[C@@H]3C2)cn1`, the INHIBITION is reported as 7.11%.
For `CNC(=O)[C@H]1C[C@@H]2CN(Cc3csc(C)n3)C[C@@H]2N1S(C)(=O)=O`, the INHIBITION was 28.5%.
With `N#Cc1c(N2CCCCC2)nsc1-c1cccnc1` the INHIBITION was -0.621%.
Work on `c1cc(CNc2cnc(C3CCCN3)cn2)ccn1` (configuration not stated) yielded an INHIBITION of 3.03%.
Work on `Cc1noc(C)c1C(=O)NCc1ccc(N2CCC(C)CC2)nc1` yielded an INHIBITION of 74.9%.
Compound `Cc1nnc([C@]23COC[C@H]2CN(Cc2nccs2)C3)o1` has an INHIBITION of 9.79%.
In the case of `Cn1ncc(N2CCOC(CCNC(=O)N3CCCCC3)C2)cc1=O` (configuration not stated), the INHIBITION is reported as 47.4%.
Compound `COCCC(=O)N1CCC2(CC1)CN(C(C)=O)Cc1ccccc1O2` has an INHIBITION of 14.805%.
For `Cc1ccc(N2CCc3ncc(CNc4ccccn4)n3CC2)nn1`, the INHIBITION was 18.4%.
`CN(C)c1nccc(-c2cnc(N(C)C)[nH]c2=O)n1` showed an INHIBITION of 13%.
In the case of `OCCN1CC2(CCN(CC3CC3)CC2)c2ccccc21`, the INHIBITION is reported as 26%.
In the case of `COCCCNc1c(-c2ccccc2)c(=O)c1=O`, the INHIBITION is reported as 25.3%.
With `COc1ccccc1CC(=O)N1CCC(NCc2ccc(C)o2)CC1` the INHIBITION was 29.375%.
Compound `CC(Cn1cc(Br)cn1)C(=O)Nc1ccn(C)n1` (configuration not stated) has an INHIBITION of 15.7%.
Compound `CCn1c(C2CCNCC2)nn(CCn2ccc(C)n2)c1=O` has an INHIBITION of 21.1%.
For `Cc1cc(C(F)(F)F)cc(N2C[C@@H](CN3CCOCC3)[C@@H](CO)C2)n1`, the INHIBITION was 53.2%.
`O=S(=O)(Nc1cnc(N2CCOCC2)nc1)c1ccc(C(F)(F)F)cc1` gave an INHIBITION of -18%.
Compound `C[C@H](c1ccc(F)cc1)n1c(C2CCN(C)CC2)n[nH]c1=O` has an INHIBITION of 76.8%.
For `O=C(Cc1ccc(-n2cnnn2)cc1)Nc1cnn(CC(F)F)c1`, the INHIBITION was 42.6%.
For `O=C1CC2(CCN(Cc3cccs3)C2)CN1c1cccc(F)c1` (configuration not stated), the INHIBITION was 59.2%.
`COCCN1CCCC2(CCN(c3cc(C)c(C#N)c(C)n3)C2)C1=O` (configuration not stated) gave an INHIBITION of -8.25%.
With `COCCO[C@H]1CCN(Cc2cnn(C)c2)[C@H]1Cc1cccnc1` the INHIBITION was 9.51%.
For `COCC1CN(Cc2sccc2C)Cc2nnn(CC3CC3)c21` (configuration not stated), the INHIBITION was -42.9%.
Compound `COc1ccc(CN2C[C@@H]3COC[C@@H](CC(=O)N4CCCC4)[C@@H]3C2)cc1` has an INHIBITION of -26.5%.
Compound `O=C(NCc1ccco1)[C@H]1CC[C@@H]2[C@@H](CCN2c2ncc(F)cn2)O1` has an INHIBITION of 38.1%.
Work on `Cc1ccc(CN2CC[C@@H]3OCCN(Cc4ccncc4)[C@H]3CC2)s1` yielded an INHIBITION of 58.3%.
`Cc1noc([C@]23COC[C@H]2CN(C(=O)Cc2ccsc2)C3)n1` gave an INHIBITION of 38.5%.
With `Cc1nc(C)n(CC2CCCN(Cc3nc(C4CC4)no3)C2)n1` (configuration not stated) the INHIBITION was 60.6%.
Compound `COC(=O)CC1CN(Cc2c(Cl)ccc3cccnc23)CCO1` (configuration not stated) has an INHIBITION of -14.2%.
`Cc1nc(N)ncc1C(=O)N1CCCC(CCc2ccccc2F)C1` (configuration not stated) was tested, and the INHIBITION was 43.9%.
With `COCC(=O)N1CCn2c(Cn3cncn3)cnc2C1C` (configuration not stated) the INHIBITION was 36.2%.
Compound `CS(=O)(=O)N1CCC2(CC1)CN(CC1CCOC1)c1ccccc12` (configuration not stated) has an INHIBITION of 39.4%.
In the case of `CC(C)c1n[nH]c(C(=O)Nc2ccnn2C(C)C)c1Br`, the INHIBITION is reported as 88.5%.
Compound `N#Cc1cccc(OCCN2CCC(C(=O)N3CCOCC3)CC2)c1` has an INHIBITION of 55.4%.
`COC(=O)C1CCCN1C(=O)c1cc(CC(C)C)no1` (configuration not stated) showed an INHIBITION of -4.51%.
Work on `O=C(NCCO)C1(CC2CC(c3ccc(F)cc3)=NO2)CCOCC1` (configuration not stated) yielded an INHIBITION of 22.8%.
Work on `COCC(=O)NCC[C@H]1CC(C)(C)Oc2ccccc21` yielded an INHIBITION of 57.5%.
In the case of `Clc1cccnc1OC1CCNCC1`, the INHIBITION is reported as 28.6%.
Work on `CC(C)NC(=O)N1CCC2(CC1)Cc1ccccc1CNC2=O` yielded an INHIBITION of 29.5%.
`CN(Cc1c[nH]nc1-c1ccc(F)cc1F)Cc1nccn1C` gave an INHIBITION of 52.2%.
`O=C(NC(Cc1ccsc1)c1nccs1)C1CC1` (configuration not stated) was tested, and the INHIBITION was 12.3%.
For `NC1(c2nc(-c3ccccc3)cc(=O)[nH]2)CCCC1`, the INHIBITION was -13.7%.
`CC(C)c1nc(C2CCCN2CC(=O)Nc2ccc(Cl)cn2)no1` (configuration not stated) was tested, and the INHIBITION was 54.6%.
With `O=C(c1ncccn1)N1C[C@H]2CCC[C@@]2(COc2ccccn2)C1` the INHIBITION was -15.1%.
Work on `O=C1CCCCCN1Cc1nc(C2(c3ccc(F)cc3)CCOC2)no1` (configuration not stated) yielded an INHIBITION of -26.8%.
Compound `CC(C)N1CCO[C@H]2CN(Cc3cc[nH]n3)C[C@H]21` has an INHIBITION of 29.4%.
Work on `Cn1nc(C2CC2)cc1C(=O)N1CCC(c2nnsc2S(C)(=O)=O)CC1` yielded an INHIBITION of 18.14%.
`c1ccc(OCc2cscn2)c(CNC2CCc3ncnn3C2)c1` (configuration not stated) gave an INHIBITION of 3.1%.
`CC[C@@H]1C[C@H](C(F)(F)F)n2nc(C3CCN(S(=O)(=O)CC)CC3)cc2N1` gave an INHIBITION of 46%.
`CC(=O)N1CCCC(c2nccnc2-c2ccc(CO)cc2)C1` (configuration not stated) showed an INHIBITION of 20.2%.
`CN(Cc1nnc2n1CCC2)C(=O)c1ccc2c(c1)CCO2` was tested, and the INHIBITION was 26.4%.
In the case of `Cc1cc(C)n(-c2ccc(CNCc3cccc(C#N)c3)cn2)n1`, the INHIBITION is reported as -12.63%.
In the case of `O=C(CC1CCCCC1)N1CCC(c2ncc3c(n2)CCNC3)CC1`, the INHIBITION is reported as 47.2%.
Compound `O=C1CC2(CCCNC2)C(=O)N1Cc1ccc(F)cc1` (configuration not stated) has an INHIBITION of 4.06%.
`COc1ccc(C(C)(C)C)cc1CN1CCn2c(CO)nnc2C1` gave an INHIBITION of 48.4%.
`COc1cccc(CNC(=O)c2cc(C)nc(N3CCCCC3)n2)c1` gave an INHIBITION of 4.97%.
For `CC(=O)N1CCN([C@@H]2CC[C@@H](N(C)C(=O)C3CCCCC3)[C@H]2O)CC1`, the INHIBITION was 39.7%.
In the case of `Cc1cc(C)c2c(c1)NC(=O)C2CC(=O)O` (configuration not stated), the INHIBITION is reported as 27.6%.
Work on `CCCC(=O)N1CCCCC1c1nccc(C)n1` (configuration not stated) yielded an INHIBITION of 20.8%.
